Experimental findings from PubChem BioAssay are described below.

The nature of the test: Plasmodium falciparum growth inhibition, primary screen, strain 3D7, DAPI fluorescence, 100 nL (AID 1184).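 Further: parasites grown inside human red blood cells in medium with human serum.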 The conditions noted are these: P. falciparum 3D7 growth, 3 d, higher = more signal.
Molecule `CC(=O)OC[C@H]1O[C@H](CCON=C(C)C)C=C[C@@H]1OC(C)=O` returned a z-score of 1.48. Regarding `CO[C@@H]1COC(=O)[C@H](CCSC)NC(=O)CC=C[C@@H](C)COC(=O)[C@@H]2CCCN2C(=O)CC=C[C@H]1C`, the z-score was -0.494. The same measure for `CCOC(=O)[C@H](CC(C)C)NC(=O)CCC1CC(OC(=O)NCc2ccc3c(c2)OCO3)CC2(CCCC(COC(=O)NCc3ccccc3)O2)O1` (stereo not given in full): -1.79; for `CC(CCC(=O)OC[C@H]1O[C@H](C#Cc2ccccc2)C=C[C@@H]1Oc1ccc(C)cc1)=NOC[C@@H](C)[C@H](OCc1ccccc1)C(C)C`: -0.0982. The same measure for `COc1ccc(-c2cnnc(CCCn3ccnc3-c3ccccc3)n2)cc1`: -0.964. The same measure for `COc1ccc(COC(=O)NN=C2C[C@@H](O)[C@@H](O)[C@@H]3[C@@H]4C(=O)N(C5CCCCC5)C(=O)[C@@H]4CC[C@@H]23)cc1`: -1.07; for `CCN1C(=O)[C@H]2[C@H]3[C@H](O)[C@H](O)CC(=NO[C@H](C)c4cn([C@H](CO)Cc5ccccc5)nn4)[C@@H]3CC[C@H]2C1=O`: 1.44. Regarding `CO[C@@H]1COC(=O)[C@H](COCc2ccccc2)NC(=O)CC=C[C@@H](C)[C@H](OC)COC(=O)[C@@H](C)NC(=O)CC=C[C@H]1C`, the z-score came to 0.591.

For the molecule `O=C1[C@H]2CCn3c(=O)n(Cc4cc5c(cc4Cl)OCO5)c(=O)n3[C@H]2[C@H](O)[C@@H]2O[C@H]12`, the z-score came out at 0.0829.

The molecule `COC(=O)CC=C[C@@H](C)[C@@H](C=NOC(C)CN1CCCc2nc(C)c(C)cc21)NS(=O)(=O)c1ccc(C)cc1` (stereo not given in full) had a z-score of 0.135.

As for `COC(=O)CC=C[C@@H](C)[C@@H](C=NOC[C@@H](O)COCc1ccco1)NS(=O)(=O)c1ccc(C)cc1`, the z-score is -0.546.

Consider `C[C@@H]1CC[C@H]2C(=O)O[C@@H](CN=[N+]=[N-])CN2[C@H]1c1ccc(Br)cc1`, for which the z-score is -1.72. The molecule `COC(OC)[C@@H](C)[C@H](OC)[C@@H](C)[C@H](OC)c1ccccc1` gave a z-score of 0.129.

For `CCOC(=O)[C@H](CC(C)C)NC(=O)CCC1CC(OC(=O)NCc2ccc3c(c2)OCO3)CC2(CCCC(COC(=O)NCCc3ccccc3OC)O2)O1` (stereo not given in full), the z-score is -1.88. The same measure for `CO[C@@H]1COC(=O)[C@@H]2CCCN2C(=O)[C@@H](C)COC(=O)CCC[C@H]1C`: 0.193. Molecule `CC(C)=NO[C@@H](C)c1cn([C@H](CO)Cc2ccccc2)nn1` gave a z-score of 0.412. In the case of `CC1(C)O[C@H]2O[C@H]([C@H](O)CON=C3[C@H]4CCn5c(=O)n(-c6ccccc6)c(=O)n5[C@H]4[C@H](O)[C@@H]4O[C@H]34)[C@H](O)[C@H]2O1` it was -0.511; in that of `COC(=O)CC=C[C@@H](C)[C@@H](C=NOC(C)CN1CCCCc2nc(C)c(C)cc21)OC` (stereo not given in full), 1. In the case of `COC(=O)CC=C[C@@H](C)[C@@H](C=NOC(C)CN1CCCCc2nc(C)c(C)cc21)NS(=O)(=O)c1ccc(C)cc1` (stereo not given in full), the z-score amounted to 0.453. The molecule `CCN1C(=O)[C@H]2[C@H]3[C@H](O)[C@H](O)CC(=NNC(=O)OCc4ccccc4)[C@@H]3CC[C@H]2C1=O` registered a z-score of 1.14. Turning to `CC(C)[C@@H](OCc1ccccc1)[C@H](C)C=NO[C@H](C)c1cn([C@@H]2COC[C@H]2O)nn1`, the z-score was 1.61. The same measure for `O=C1[C@H]2[C@H]3[C@H](O)[C@H](O)CC(=NO[C@@H]4O[C@H](CO)[C@@H](O)[C@H](O)[C@H]4O)[C@H]3CC[C@H]2C(=O)N1C[C@@H]1CCCO1`: 0.656; for `CC#CCOCCC=C1c2ccccc2[C@@H](OC)[C@@H]1C`: -1.02; for `C[C@@H]1CC[C@H]2C(=O)O[C@@H](COc3ccc(C(C)(C)C)cc3)CN2[C@H]1c1ccc(Br)cc1`: 0.907. The same measure for `COc1ccc(COC(=O)NN=C2C[C@@H](O)[C@@H](O)[C@@H]3[C@@H]4C(=O)N(Cc5ccccc5)C(=O)[C@@H]4CC[C@@H]23)cc1`: 0.0711.
